Compound activity from PubChem BioAssay.
This excerpt belongs to a sample that is enriched for hits.
KDM5B inhibitor = inhibitors of human KDM5B histone demethylase; Potency, µM (doses to about 57.7 µM), usual class: inhibitors; 220,000 compounds, 2.6% hits; Q9UGL1; AID 1347165; KDM5B demethylase, FDH-coupled NADH fluorescence (FDH is formaldehyde dehydrogenase); active = well fitted inhibition curve with a large enough effect; note: 0% is about no effect; nearly all actives have a fitted effect of over 70% in size
Target sequence (Q9UGL1 whole entry, looked up): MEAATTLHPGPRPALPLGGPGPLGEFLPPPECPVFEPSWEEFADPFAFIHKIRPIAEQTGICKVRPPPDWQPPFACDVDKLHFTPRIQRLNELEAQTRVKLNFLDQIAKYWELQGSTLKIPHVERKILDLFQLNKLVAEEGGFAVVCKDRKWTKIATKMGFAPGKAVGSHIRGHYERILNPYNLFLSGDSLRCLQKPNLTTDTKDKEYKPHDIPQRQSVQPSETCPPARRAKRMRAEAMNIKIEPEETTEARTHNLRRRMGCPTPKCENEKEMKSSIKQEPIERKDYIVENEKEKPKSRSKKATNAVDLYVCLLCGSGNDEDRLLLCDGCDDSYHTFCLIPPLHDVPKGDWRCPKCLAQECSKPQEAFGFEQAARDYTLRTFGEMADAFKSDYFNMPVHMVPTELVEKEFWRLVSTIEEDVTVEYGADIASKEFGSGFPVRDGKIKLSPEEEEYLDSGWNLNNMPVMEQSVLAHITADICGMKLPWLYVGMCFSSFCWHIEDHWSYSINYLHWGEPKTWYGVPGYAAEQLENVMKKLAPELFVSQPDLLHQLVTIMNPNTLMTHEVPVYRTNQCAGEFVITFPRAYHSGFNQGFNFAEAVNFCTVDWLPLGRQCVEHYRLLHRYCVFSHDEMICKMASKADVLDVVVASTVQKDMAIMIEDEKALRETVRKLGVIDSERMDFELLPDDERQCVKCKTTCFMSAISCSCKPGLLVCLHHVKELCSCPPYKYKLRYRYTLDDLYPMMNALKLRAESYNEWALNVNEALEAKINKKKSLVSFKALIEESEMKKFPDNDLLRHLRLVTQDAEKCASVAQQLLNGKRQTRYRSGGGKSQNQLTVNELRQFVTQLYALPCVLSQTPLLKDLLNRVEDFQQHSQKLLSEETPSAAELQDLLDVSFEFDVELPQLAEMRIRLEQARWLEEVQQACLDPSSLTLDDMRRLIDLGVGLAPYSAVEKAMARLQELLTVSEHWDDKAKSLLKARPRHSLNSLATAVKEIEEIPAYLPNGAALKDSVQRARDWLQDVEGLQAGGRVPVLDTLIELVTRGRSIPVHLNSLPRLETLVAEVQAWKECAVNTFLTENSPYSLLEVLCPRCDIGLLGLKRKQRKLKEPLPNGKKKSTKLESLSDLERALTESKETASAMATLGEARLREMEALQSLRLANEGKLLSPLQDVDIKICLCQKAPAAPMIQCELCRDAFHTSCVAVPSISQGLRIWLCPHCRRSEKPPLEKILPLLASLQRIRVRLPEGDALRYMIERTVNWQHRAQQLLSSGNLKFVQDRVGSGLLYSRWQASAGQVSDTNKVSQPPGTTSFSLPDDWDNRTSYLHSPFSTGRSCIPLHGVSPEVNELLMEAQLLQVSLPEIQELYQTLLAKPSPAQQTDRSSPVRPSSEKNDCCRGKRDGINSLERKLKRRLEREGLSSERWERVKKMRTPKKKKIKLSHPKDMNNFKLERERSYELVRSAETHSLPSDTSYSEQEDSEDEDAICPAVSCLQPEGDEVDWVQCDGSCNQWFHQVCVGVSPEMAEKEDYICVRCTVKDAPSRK
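Coupled FDH/NAD⁺ fluorescence readout. KDM5BΔAP 200 nM final; compound titration, 10 min RT preincubation; substrate mix 12.5 µM H3K4me3, 25 µM 2-OG, 50 µM Fe(II), 100 µM ascorbate, 0.25 mM NAD⁺, 0.25 U/mL FDH; ΔRFU over 30 min.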
An asterisk follows results filed as active. Potency is the fitted concentration of half-maximal effect.

What do the screens show for `Cc1ccc(Cl)c(NC(=O)NCc2nc(-c3cccc(Cl)c3)oc2C)c1`?
KDM5B inhibitor: inactive

Results for CC(C)c1cc(C(=O)NC(C2CC2)C2CC2)c2cnn(C(C)C)c2n1 ?
KDM5B inhibitor: inactive

What do the screens show for `O=C(COC(=O)Cn1cnc2ccccc21)Nc1cccc(F)c1`?
KDM5B inhibitor: inactive

Results for O=C(O)c1cccc(CC2CCN(C(=O)CCCN3CCCCC3=O)C2)c1 (centres undefined) ?
KDM5B inhibitor: inactive

Results for COc1ccccc1NC(=O)Cn1c(N2CCN(c3ccccc3)CC2)nc(C)cc1=O ?
KDM5B inhibitor: inactive

What do the screens show for `O=C(NCc1ccc(Cl)cc1)c1ccc2cc[nH]c2n1`?
KDM5B inhibitor: 112µM*

How did COc1cccc(CNC(=O)Cn2c(N3CCc4ccccc4C3)nc(C)cc2=O)c1 do in these assays?
KDM5B inhibitor: 35.5µM*

What do the screens show for `Cc1cccc(CN2CCNc3cnc(-c4ccccc4)cc3C2)c1`?
KDM5B inhibitor: 35.5µM*

How did Brc1ccc(-c2ccnc3nc(C4CCCO4)nn23)s1 (centres undefined) do in these assays?
KDM5B inhibitor: inactive

How did Cc1ccc(-c2nc(CNC(=O)Nc3ccc(Cl)cc3)c(C)o2)cc1 do in these assays?
KDM5B inhibitor: inactive

Results for COc1cc2c(cc1OC)CN(C(=O)c1sc3cccc(F)c3c1C)CC2 ?
KDM5B inhibitor: inactive

How did N#Cc1ccccc1Sc1ccccc1C(=O)OCC(=O)c1ccc2c(c1)OCCO2 do in these assays?
KDM5B inhibitor: inactive

How did CC(=O)c1ccc(NC(=O)C(C)Oc2cccc(F)c2)cc1 (centres undefined) do in these assays?
KDM5B inhibitor: inactive

How did CCC(=O)c1ccc(Oc2cc(C#N)c(C#N)cc2N2CCOCC2)cc1 do in these assays?
KDM5B inhibitor: inactive

How did O=C(NC1CC1)c1cc(SCC(=O)N2CCCCC2)nc2ccccc12 do in these assays?
KDM5B inhibitor: inactive

What do the screens show for `COc1ccc(OC)c(C2=NOC(C(=O)Nc3cc(C)nn3-c3ccccc3)C2)c1` (centres undefined)?
KDM5B inhibitor: inactive

Results for COCCOc1ccnc(-c2noc([C@@H]3CCCN3Cc3ccc(C(=O)O)cc3)n2)c1 ?
KDM5B inhibitor: inactive

How did Cc1nc(-c2ccc(C)c(S(=O)(=O)N3CCCC3)c2)cs1 do in these assays?
KDM5B inhibitor: inactive

Results for Fc1ccc(-c2[nH]ncc2CNCc2cccc(Cn3cccn3)c2)cc1 ?
KDM5B inhibitor: inactive

What do the screens show for `COc1ccc(N2CCN(c3ncccc3-c3nc(-c4ccccc4C)no3)CC2)cc1`?
KDM5B inhibitor: inactive

What do the screens show for `COc1ccc(NC(=O)CSc2nc(N3CCOCC3)c3c(c2C#N)CCCC3)cc1`?
KDM5B inhibitor: inactive

What do the screens show for `Clc1ccccc1-c1noc(CCc2nc3ccccc3[nH]2)n1`?
KDM5B inhibitor: inactive

Results for O=C(Nc1cccc(Cl)c1)c1cnc2c(c1)N([S+](=O)([O-])c1cccnc1)CCC2 ?
KDM5B inhibitor: inactive

Results for O=C1CN(C(=O)CCC(=O)N2CCc3c(nc4cc(-c5ccccc5)[nH]n4c3=O)C2)c2ccccc2N1 ?
KDM5B inhibitor: 28.2µM*

How did CC(=O)N(C)CCCNC(=O)c1nc2ccccc2c(=O)[nH]1 do in these assays?
KDM5B inhibitor: inactive

How did CC1CCC(NC(=O)c2cccc(C#N)c2)CC1 (centres undefined) do in these assays?
KDM5B inhibitor: inactive

What do the screens show for `CC(=O)NC1CCN(c2nc3ncccc3o2)CC1`?
KDM5B inhibitor: 28.2µM*

What do the screens show for `O=c1cc(C(F)(F)F)c2ccc(OS(=O)(=O)c3cccc(C(F)(F)F)c3)cc2o1`?
KDM5B inhibitor: inactive

What do the screens show for `CCOc1ccc(C2CCCN2C(=O)c2nn(C)c(=O)c3ccccc23)cc1` (centres undefined)?
KDM5B inhibitor: inactive

How did COc1cccc(Nc2nc(-c3c(C)noc3C)cc3cc(CN(C)C)oc23)c1 do in these assays?
KDM5B inhibitor: 35.5µM*

Results for Cc1cccc(C2C3=C(COC3=O)Nc3c2c(=O)n(C)c(=O)n3C)c1 (centres undefined) ?
KDM5B inhibitor: inactive

How did O=C(c1cccc(Cl)c1)N1Cc2ccccc2CC2(CCCN2Cc2ccncc2)C1 (centres undefined) do in these assays?
KDM5B inhibitor: 50.1µM*

Results for Cc1cccc(-c2noc([C@@H]3Cc4nc[nH]c4CN3C(=O)Nc3cccc(F)c3)n2)c1 ?
KDM5B inhibitor: inactive

What do the screens show for `COc1cccc(CN2CCC3(CC2)Cc2ccccc2NC3=O)c1`?
KDM5B inhibitor: inactive

How did Cc1nccn1CCNC(=O)c1ccc(N2CC3CC(C2)[C@H]2CCCC(=O)N2C3)nc1 (some centres undefined) do in these assays?
KDM5B inhibitor: inactive

How did O=S(=O)(Nc1nc2ccccc2nc1Nc1ccc2c(c1)OCO2)c1ccc(Cl)cc1 do in these assays?
KDM5B inhibitor: inactive

Results for CN(C)CCOC1CC2CCC1(C)C2(C)C (centres undefined) ?
KDM5B inhibitor: inactive

Results for Cc1ccc(S(=O)(=O)NCCn2nc(C)nc2C)cc1 ?
KDM5B inhibitor: inactive

What do the screens show for `O=C(NCCc1cccs1)C1CCN(c2ccc(C(F)(F)F)cn2)CC1`?
KDM5B inhibitor: inactive

What do the screens show for `O=S(Cc1ccc(F)cc1)Cc1ccc(Cl)cc1` (centres undefined)?
KDM5B inhibitor: inactive

Results for Cc1ccc(NC(=O)Cc2nnc(SC(C)C(=O)Nc3ccc4c(c3)OCO4)n2C)cc1 (centres undefined) ?
KDM5B inhibitor: inactive

What do the screens show for `COc1ccccc1Oc1ccc2c(c1)C(=O)N(CC1CCCO1)C2=O` (centres undefined)?
KDM5B inhibitor: inactive

How did COCCn1c(CCC(=O)Nc2cc(C)cc(C)c2)nc2c1c(=O)[nH]c(=O)n2CC(C)C do in these assays?
KDM5B inhibitor: inactive

How did Cc1nc(CC(=O)NCc2ccc3[nH]c(-c4ccc(F)cc4)c(C)c3c2)cs1 do in these assays?
KDM5B inhibitor: 31.6µM*

What do the screens show for `Cc1ccc(CNCCCn2ccnc2)cc1`?
KDM5B inhibitor: inactive

What do the screens show for `COc1ccccc1Nc1ncc2c(n1)CN(C(=O)c1cccc(O)c1)CCN2`?
KDM5B inhibitor: inactive

What do the screens show for `CC(NC(=O)CCC(=O)NCCc1ccc(Cl)cc1)C12CC3CC(CC(C3)C1)C2` (centres undefined)?
KDM5B inhibitor: inactive

What do the screens show for `CCCN(C)C(=O)c1ccc(-c2nnc3ccc(NC(=O)C4CCC4)cn23)cc1`?
KDM5B inhibitor: 22.4µM*

What do the screens show for `COc1cccc(CN2CCc3nc(C(=O)NCC4CC4)oc3CC2)c1`?
KDM5B inhibitor: 39.8µM*

How did COc1cc(OC)c(CNC(=O)c2c(C)noc2-c2cccs2)c(OC)c1 do in these assays?
KDM5B inhibitor: inactive

Results for c1ccc(-c2noc(-c3cncnc3NCCc3cccs3)n2)cc1 ?
KDM5B inhibitor: 28.2µM*

What do the screens show for `O=C(NCc1ccccc1F)c1ccc2c(c1)CN(Cc1ccc(O)c(F)c1)CCO2`?
KDM5B inhibitor: inactive

How did C=CCN1CCN(C(=O)c2nnn3cc(-c4ccccc4)[nH]c(=O)c23)CC1 do in these assays?
KDM5B inhibitor: 28.2µM*

How did O=C(O)CCSCc1ccc(Cl)cc1 do in these assays?
KDM5B inhibitor: inactive

Results for c1coc(-c2ccnc3ncnn23)c1 ?
KDM5B inhibitor: 28.2µM*

Results for COc1ccc(-c2cc3c(=O)n(CC(=O)Nc4cc(C)ccc4C)ccn3n2)cc1 ?
KDM5B inhibitor: inactive

What do the screens show for `O=C(Nc1cccc(F)c1)C1CC(=O)N(Cc2ccccn2)c2nc3ccccc3n21` (centres undefined)?
KDM5B inhibitor: inactive

How did COCc1ncc(C)n1CCNC(=O)c1cc(-c2ccccc2C)n[nH]1 do in these assays?
KDM5B inhibitor: inactive
